High-throughput results deposited in PubChem BioAssay by Corson Lab, School of Medicine, Indiana University.
FECH block: inhibitors of human ferrochelatase; P22830; purified FECH, Ni-mesoporphyrin absorbance 550 nm; calls only at 10 µM (by protocol); hit rate 3.3% among 20,000;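 active = enzyme reaction rate more than 3 SD below the solvent-only control wells on the same plate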;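 note: lower slope than DMSO wells means FECH inhibition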
Target sequence (P22830 whole entry, looked up): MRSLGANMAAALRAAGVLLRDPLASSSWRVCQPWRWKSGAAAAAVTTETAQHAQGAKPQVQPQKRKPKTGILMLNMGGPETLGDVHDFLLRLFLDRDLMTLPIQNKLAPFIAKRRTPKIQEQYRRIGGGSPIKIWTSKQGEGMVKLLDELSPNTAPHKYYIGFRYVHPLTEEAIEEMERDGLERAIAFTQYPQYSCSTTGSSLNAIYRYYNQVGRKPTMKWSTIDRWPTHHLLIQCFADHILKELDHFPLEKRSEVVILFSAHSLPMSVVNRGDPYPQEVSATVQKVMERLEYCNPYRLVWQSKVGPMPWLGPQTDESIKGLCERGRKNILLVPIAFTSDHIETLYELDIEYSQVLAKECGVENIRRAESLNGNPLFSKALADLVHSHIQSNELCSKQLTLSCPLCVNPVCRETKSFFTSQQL
Calls only; - = inactive; + = active, no number. The sample as a whole holds a higher share of hits than the screen did.

SMILES	FECH block
COc1ccccc1CNc1nc2nc(CNc3ccccc3)cc(=O)n2[nH]1	-
NS(=O)(=O)c1ccc(NC(=O)CSc2nc3c(c(=O)[nH]2)CCCC3)cc1	+
CSc1cccc(NC(=O)CN2CCN(Cc3ccccc3)S2(=O)=O)c1	-
Cc1csc2ncnc(-c3ccc(C(C)N4CCOCC4)cc3)c12 (centres undefined)	-
O=C(CN1CCCN(Cc2ccc(Cl)cc2)S1(=O)=O)Nc1ccc(F)c(Cl)c1	-
O=C(NC1CCCC1)c1nc[nH]c1C(=O)NCc1ccccc1	-
COc1cc(Cl)c(Nc2nc(-c3nnc(-c4ccc(C)cc4)o3)nc3ccccc23)c(OC)c1	-
Cn1c(=O)c(C(=O)Nc2ccccn2)nc2ccccc21	+
Cc1sc2nc(CCN)nc(NCC3OCCc4ccccc43)c2c1C (centres undefined)	-
O=C(O)C1(CC2CCCCO2)CCN(c2ccc3cccc(Cl)c3n2)CC1 (centres undefined)	-
Cc1cc(C)n2nc(CN(C(=O)Cc3ccccc3)c3ccccc3)nc2n1	+
COc1cccc(Nc2nc(N(C)C)nc3c2cnn3-c2ccccc2)c1	-
O=C(CN1CCN(Cc2ccc(Cl)cc2)S1(=O)=O)Nc1cccc(Cl)c1	-
CCOc1ccc(Br)cc1S(=O)(=O)N1CCN(c2nc(C)cc(N3CCCC3)n2)CC1	-
COc1ccc(N2C(=O)CCS2(=O)=O)cc1S(=O)(=O)NCc1ccc(C)cc1	-
COc1ccc(C2C=C(c3ccc(Cl)cc3)Nc3nc(NC(=O)CCCC(=O)O)nn32)cc1 (centres undefined)	-
CCOc1ccccc1C(=O)Nc1ccc(Sc2c(CC)c(C)nc3ncnn23)cc1	+
CCc1noc(CN(CC)C(=O)c2ccccc2N2CCCC2)n1	-
COc1ccc(OC)c(Nc2nc(NCc3ccccc3OC)nc3c2cnn3-c2ccccc2)c1	-
Cc1ccc(C(=O)Nc2nc3n(n2)C(c2ccc(Cl)cc2)C=C(c2ccccc2)N3)cc1 (centres undefined)	-
Cc1cccc(N(Cc2nc3nc(C)cc(C)n3n2)C(=O)c2cccc(Cl)c2)c1	+
CC(NC(=O)c1cn(Cc2ccccc2F)nn1)c1ccccc1-n1cccn1 (centres undefined)	-
COc1ccc(Nc2cc(C)nc(Nc3ccc(NC(=O)c4cc(Cl)ccc4OC)cc3)n2)cc1	-
CCc1ccc(NC(=O)CN2CCCN(Cc3ccccc3)S2(=O)=O)cc1	-
CCN(CCNC(=O)C1CCN(c2ccc(-c3ccccc3)nn2)CC1)Cc1ccccc1	+
SMILES	FECH block
CC(C)NC(=O)c1nc[nH]c1C(=O)NC1CCCC1	-
O=C(CN1CCCN(Cc2cccc(Cl)c2)S1(=O)=O)Nc1ccc2c(c1)OCO2	-
CN(C)S(=O)(=O)NCc1nc2cccnc2n1Cc1ccccc1	-
Cc1cccc(NS(=O)(=O)c2cc(C(=O)N3CCCC3)cs2)c1C	+
CCn1c(=O)n(Cc2ccccc2C)c(=O)c2cnc(-c3ccc(OC)cc3)nc21	-
CCN(CC)c1nc(Nc2ccc(OC)cc2)c2cnn(-c3ccccc3)c2n1	+
CCc1cc(Sc2ccc(NC(=O)Nc3ccc(F)cc3)cc2)n2nc(C)nc2n1	-
CC(C)NC(=O)c1ccccc1NC(=O)CN1c2ccc(C(C)C)cc2-c2ccccc2S1(=O)=O	-
COc1ccccc1CNc1nc2nc(CNc3cccc(C(F)(F)F)c3)cc(=O)n2[nH]1	-
NS(=O)(=O)c1ccc(CCNC(=O)CCn2cnc3c([nH]c4ccccc43)c2=O)cc1	+
COc1cc(N2CCC(N3CCCC(C(=O)NC4CC4)C3)CC2)ncn1 (centres undefined)	-
O=C(NC1CC1)C1CCN(c2ccc(-c3cccs3)nn2)CC1	-
CC(C)CNS(=O)(=O)c1ccc(N2C(=O)CCS2(=O)=O)cc1	-
O=C(NC1CCCC1)N1CCC(n2cnc3cccnc32)CC1	+
CCC(CO)NC(=O)C(=O)NCc1n[nH]c(=O)c2ccccc12 (centres undefined)	-
O=C(Nc1ccccc1)N1CCC(n2cnc3cccnc32)CC1	+
Cn1c(=O)c(C(=O)NC2CCCCC2)nc2ccccc21	-
Cc1cccc(NC(=O)c2ccc(CNc3nc4nc(C)cc(=O)n4[nH]3)cc2)c1	-
Cc1ccc(-c2nnc(-c3nc(N4CCCCCC4)c4ccccc4n3)o2)cc1	-
O=c1cc(CNc2ccc(Cl)cc2)nc2nc(NCc3ccc(F)cc3)[nH]n12	-
NS(=O)(=O)c1ccc(CCNC(=O)CCn2cnc3c([nH]c4ccc(F)cc43)c2=O)cc1	-
Cc1nn(C)c(C)c1CCc1nc(CC(C)C)nn1-c1ccccn1	-
Cc1cccc(NS(=O)(=O)c2ccc(N)c(S(N)(=O)=O)c2)c1	-
CCOc1cccc(CN2CCC(Cc3nnc(SC)n3C)CC2)c1O	-
COc1ccc(Cl)c(CN2CCN(c3ncc(F)cn3)CC2)c1F	-
SMILES	FECH block
COc1ccc(NC(=O)CN2CCN(Cc3cccc(C)c3)S2(=O)=O)cc1Cl	+
COc1ccc(N2CCN(c3ncnc4sccc34)C(C)C2=O)cc1 (centres undefined)	-
CCc1cc(Sc2ccc(NC(=O)Nc3cccc(C)c3)cc2)n2nc(C)nc2n1	-
O=C(NC1CCCCC1)c1nc[nH]c1C(=O)NCC1CC1	-
Cc1cccc(NC(=O)CN2C(=O)CC(c3ccccc3)=Nc3ccccc32)c1C	-
Cn1ccc2c(-c3cccc(O)c3)ccnc21	-
Cc1ccc(Cc2nc3nc4c(c(=O)n3[nH]2)CCCC4)cc1	-
COc1cccc(NC(=O)CN2CCN(Cc3ccc(C)cc3)S2(=O)=O)c1	+
O=C(CN1C(=O)c2ccccc2S1(=O)=O)NCc1ccc2c(c1)OCO2	-
CCc1cc(Sc2ccccc2NC(=O)c2ccco2)n2nc(C)nc2n1	-
Cc1ccc(Cn2c(CNC(=O)c3cccnc3)nc3cccnc32)cc1	+
CCc1ccc(NC(=O)Nc2ccc(Sc3c(CC)c(C)nc4ncnn34)cc2)cc1	-
COC(=O)c1ccc(Cl)c(NS(=O)(=O)c2cc(N3C(=O)CCS3(=O)=O)ccc2C)c1	-
COc1ccc(N2C(=O)CCS2(=O)=O)cc1S(=O)(=O)NCc1ccccn1	-
CC(Oc1ccc2c(c1)OCO2)C(=O)NCc1cccnc1-n1ccnc1 (centres undefined)	-
COc1ccc(S(=O)(=O)N2CCC(n3c(C(F)(F)F)nc4cccnc43)CC2)cc1OC	+
COCC1(NC(=O)Nc2nc(-c3ccccc3)ns2)CCCC1	-
COc1ccc(CNc2nc3nc(CN4CCCCC4C)cc(=O)n3[nH]2)cc1 (centres undefined)	-
Cc1cc(NCc2ccccc2F)n2nc(-c3cccnc3)nc2n1	-
CCc1ccc2c(c1)-c1ccccc1S(=O)(=O)N2CC(=O)NCCN1CCOCC1	-
COc1cccc(Nc2nc(NCC3CCCO3)nc3c2cnn3-c2ccccc2)c1 (centres undefined)	-
O=c1cc(CNc2ccc(F)cc2)nc2nc(NCc3ccccc3)[nH]n12	-
COC(C)(C)Cn1ccnc1-c1ccccc1C	-
Cc1c(NC(=O)c2cccc(CN3CC[C@@H]4CCCC[C@H]4C3)c2)cnn1C	-
CCc1ncc(C(=O)NC2CC(=O)Nc3ccccc32)cn1 (centres undefined)	-
C=C(C)C(C)(C)C(=O)NCC1CCN(Cc2cnc(C)nc2)CC1	-
CCCc1nnc2sc(C3CCN(C4CCOCC4)CC3)nn12	-
COc1ccccc1CNc1nc2nc(CNc3ccccc3OC)cc(=O)n2[nH]1	-
Cc1ccc(CN2CCN(CC(=O)Nc3ccc(C)cc3C)S2(=O)=O)cc1	-
CCN(CC)C(=O)C(=O)N1CCc2nc(N(C)C)[nH]c(=O)c2CC1	-
